Experimental findings from ChEMBL document CHEMBL4513216, “Probing the Open Global Health Chemical Diversity Library for Multistage-Active Starting Points for Next-Generation Antimalarials” (ACS Infect Dis, 2020) are described below.

Molecules are shown by their SMILES. The campaign covered roughly 69,000 compounds. About 8,600 (12%) showed an effect of 50% or more. The sample as a whole holds a higher share of strong results than the screen did.

For the assay, the system named is Plasmodium berghei. The assay can be described thus: Screen against P. berghei liver stage (PbLuc), transformed with Luciferase, at 10uM. The assay is classed as functional, HepG2. The conditions noted are these: tested at 10 uM.
As for `O=C(CCc1nccs1)N1CCCC(n2ccnc2)C1` (configuration not stated), the INHIBITION was -1.14%. In the case of `CCOc1cc(C)nc(N2CCN(C(=O)c3csnn3)CC2)n1` it was 33.8%.

Turning to `CC1=Nc2c(c(=O)[nH]n2C2CCCC2)C(c2ccc(C(=O)O)cc2)S1` (configuration not stated), the INHIBITION amounted to 26.65%. `Clc1ccccc1CN1CCc2nc(C3CCCCN3)ncc2C1` (configuration not stated): the INHIBITION is 43.2%. In the case of `Cc1cc(N)nc(C2(C)CCCN2C(=O)Cc2ccc(F)cc2)n1` (configuration not stated) it was 29.2%; in that of `CCCN1CCCn2c(nc(CNC(=O)c3ccsc3)cc2=O)C1`, 18.5%; in that of `CN1CCN(C(=O)CCCc2ccccc2)CC(O)(Cn2cccn2)C1` (configuration not stated), 26.65%. In the case of `O=C(O)C(c1ccc(O)cc1)N1CCC(N2CCSCC2)CC1` (configuration not stated) it was 18.6%; in that of `N#CCCSc1sc2c(O)cc(O)nc2c1C#N`, 38.2%; in that of `Cc1nc(N(C)C)nc(NCCc2c[nH]cn2)c1C`, -38%. Turning to `Cc1cc2cccc(NC(=O)N3CC[C@H]4CC[C@@H](C3)N4C)c2o1`, the INHIBITION was -4.01%. Under `Cc1ccc2nc(CN(C)Cc3n[nH]c4c3CCCCC4)[nH]c2c1C` stands 69.6%; under `CC(C)Oc1ncnc2c1CCN(Cc1ccoc1)CC2`, 8.85%. `O=C(c1ccc(N2CCOCC2)nc1)N1CCCC(n2ccnc2)C1` (configuration not stated): the INHIBITION came to 13.05%. In the case of `O=C(COc1coc(CN2CCCCC2)cc1=O)NCc1ccccc1` it was 9.48%; in that of `COC[C@@H]1CCC[C@@]12CN(Cc1ccco1)CCO2`, -0.813%. Under `CN(CCS(=O)(=O)c1cc(Cl)ccc1Cl)CC(N)=O` stands 10.6%. In the case of `Cc1nonc1CNC(=O)C(C)Oc1cccc(F)c1` (configuration not stated) it was -35.5%; in that of `Fc1ccc(OCCCNC2=NCCCN2)cc1`, 35.4%. On to `O=C1C[C@@H]2CC[C@H](CN1)N2C(=O)CCc1ccccc1`, for which the INHIBITION was 11.2%. Take `Cc1ccc(C(C)N(C)Cc2nc3c(cnn3C)c(=O)[nH]2)cc1` (configuration not stated): the INHIBITION was found to be 52.1%. Under `CN(C)[C@@H]1CCN(c2ncc(F)cn2)[C@H]1Cc1cccnc1` stands 9.72%. Regarding `CN(C)c1ccc(C(=O)NCc2ccc(N3CCOCC3)cc2)cn1`, the INHIBITION is listed as 12%. Under `COc1c(CNC2(c3noc(C)n3)CCC2)c(C)nn1C` stands -81.2%; under `CC(C)c1nsc(N2CCOC3(CCCC3)C2)n1`, -10.3%; under `CSCC(=O)N(C)Cc1ccccc1`, 47.4%. With `CCCc1noc(C(C)N2CCN(Cc3nc(C)c(C)o3)CC2)n1` (configuration not stated), the INHIBITION worked out at -12.25%.

In the case of `CCC(C)NC(=O)c1cc(S(=O)(=O)N2CCCC2)c(C)s1` (configuration not stated), the INHIBITION is reported as 28.3%. In the case of `Cc1ccc(-n2cc(C)cn2)c(NC(=O)NC2(C)CCOC2)c1` (configuration not stated) it was 56.3%; in that of `CC1CCN(S(=O)(=O)N2CCCN(CC3CCCO3)CC2)CC1` (configuration not stated), 38%; in that of `CC(CCN1CCCn2nc(CNS(C)(=O)=O)cc2C1)c1ccccc1` (configuration not stated), 27.6%. In the case of `O=C(Nc1ccc(Cl)cn1)C1CCCN(Cc2ccccn2)C1` (configuration not stated) it was 15.7%. For `COc1c(CNC(C)c2sc(C)nc2C)c(C(C)C)nn1C` (configuration not stated), the INHIBITION was 33.7%. `Cc1cccc(NC(=O)[C@@H]2CCCN2CC(=O)Nc2ccccc2)n1`: the INHIBITION was found to be 76.5%.

As for `COC(=O)CCC(=O)N1CCC2(CN(Cc3ccccc3F)C2)C1`, the INHIBITION was 22.4%. In the case of `CC(C)NC1CC2(CCNCC2)c2cc(F)ccc21` (configuration not stated) it was -33.1%.

Consider `O=C(Nc1ccc(OC(F)F)cc1)N1CCC(c2nnc[nH]2)CC1`, for which the INHIBITION came out at 63.3%.

For the compound `CS(=O)(=O)N1CC[C@@H]2O[C@@H](COCC(=O)N3CCCC3)CC[C@@H]21`, the INHIBITION was 1.9%. In the case of `COCCNC(=O)C(C)N1CCN(C)CC1` (configuration not stated) it was 4.41%. In the case of `CC(C)c1cc(NC(=O)Cn2ccc(=O)c3ccccc32)[nH]n1` it was 6.72%. Under `CCCS(=O)(=O)N1C[C@@H]2C[C@H](C(=O)N(C)C)[C@H](C1)O2` stands 49.7%; under `O=C(c1ccc2[nH]ccc2c1)N1CCCSCC1CN1CCCC1` (configuration not stated), 59.8%; under `CCNC(=O)CCCC(=O)N1CCc2cc(Cl)cc(Cl)c2C1`, -4.52%.

With `O=c1oc(-c2cccs2)nn1CC(O)c1ccccc1F` (configuration not stated), the INHIBITION is on record as 35.4%. In the case of `Cc1cccnc1CN1CCCCC1c1ccn2ccnc2n1` (configuration not stated) it was 45.6%; in that of `CN(c1ccc(CNC(=O)c2c[nH]c(=O)c(Cl)c2)cc1)C1CCCCC1`, 77.6%; in that of `N#Cc1ccccc1N1CCCN(C(=O)CCc2ccco2)CC1`, -2.53%. Regarding `Cc1cc(NC(=O)CNC2CCc3ncnn3C2)no1` (configuration not stated), the INHIBITION is 17.4%. On to `COC(=O)c1ccc(N(C)C2CCC2)nn1`, for which the INHIBITION is reported as 50.1%.

Turning to `O=C(NCCc1ccccc1)C1CCCN(c2ccc3nncn3n2)C1` (configuration not stated), the INHIBITION is -23.5%. On to `CCn1cnc(NC(=O)N2CCC(c3ccc(Cl)cc3)C2)n1` (configuration not stated), for which the INHIBITION amounted to 58.2%.

Turning to `COCCN1CCC2(CCN(Cc3cccs3)CC2)C1=O`, the INHIBITION is -3.12%.

Regarding `CCc1csc(C2CCCN(C(=O)c3cnn(CC)c3)C2)n1` (configuration not stated), the INHIBITION is recorded as -19.7%. Consider `Cc1noc(-c2cccnc2N(C)Cc2cc(C)on2)n1`, for which the INHIBITION worked out at 50.8%. Under `Cc1nn(C)cc1-c1cc(C(F)F)nc2sc(C(N)=O)c(N)c12` stands 1.86%; under `CN(C)CC1CN(c2ncnc3ccsc23)CCO1` (configuration not stated), 30.8%.

Regarding `C[C@H](O)CNc1cc(-c2cn[nH]c2)ncn1`, the INHIBITION came to 24.8%.

As to `N#Cc1cccc(N2CCOC3(CNCCOC3)C2)n1` (configuration not stated), the INHIBITION worked out at 32.7%.

Consider `CCOc1ccc(CN(CC)C(=O)c2ccc(C)[nH]c2=O)cc1OC`, for which the INHIBITION was 20.85%. Under `COc1cccc(CN(C)CC2=Nc3ccccc3S(=O)(=O)N2)c1` stands 69.7%; under `CC(C)C(=O)N1CC[C@@H]2[C@H](CC1)N(Cc1cccnc1)CCS2(=O)=O`, -20.1%; under `O=C(c1ccc(=O)[nH]n1)N(CCO)Cc1cc(Br)ccc1F`, 23.1%. Under `O=C(NCC1CCC2(CCNCC2)CO1)c1ccno1` (configuration not stated) stands 5.36%. Under `COC(=O)c1cccc(NCC(=O)NC(N)=O)c1` stands -5.92%.

In the case of `CCN(C)C[C@@H]1CN(S(=O)(=O)c2cccc(Cl)c2)C[C@@H]1CO`, the INHIBITION is given as 57.6%. Turning to `Cc1nc(CNCC2CN(C)CCO2)cs1` (configuration not stated), the INHIBITION was found to be 51.6%.

As for `O=C(NC1CC1)[C@@H]1CCO[C@@H]2CCN(CC3CCC3)C[C@H]21`, the INHIBITION is 61.1%.

As for `O=C(c1cccnc1)N1CCCC1c1nc(O)cc(-c2ccccn2)n1` (configuration not stated), the INHIBITION amounted to 36.7%. In the case of `Cc1ccc(NC(=O)c2ccc(=O)n(CC(=O)Nc3nccs3)n2)cc1` it was 42.7%; in that of `CN1CCCC2(CC1)CCN(C(=O)CCc1ccccc1O)CC2`, 56.5%. Turning to `Cc1nc(CN2C(=O)CC[C@@H]3[C@H]2CCN3C(=O)NC2CC2)cs1`, the INHIBITION was 38.7%. In the case of `CC(Nc1nc2c(cnn2C)c(=O)[nH]1)c1ccccn1` (configuration not stated) it was 30.9%.
